This passage reports outcome results from PubChem BioAssay AID1729 (National Center for Advancing Translational Sciences (NCATS), 2009).

Results filed as inconclusive are left out. Activity calls are given as the source filed them. The call rests on the fitted dose curve; in most records, active means well fitted curve in the direction sought with a large enough effect; inconclusive means small, poorly fitted or top-dose-only effect, or effect the other way, or another doubt; inactive means no such curve, though single readings can be large or run the other way.

This experiment addresses Epidermal growth factor receptor (Homo sapiens) (UniProt P00533). The experiment can be described thus: Assay for Inhibitors of the ERK Signaling Pathway using a Homogeneous Screening Assay: EGFR T790M Kinase Inhibition. The source says:
qHTS Assay for Inhibitors of the ERK Signaling Pathway using a Homogeneous Screening Assay
NIH Chemical Genomics Center [NCGC]
NIH Molecular Libraries Screening Centers Network [MLSCN]
Assay Submitter (PI): Dr. Wei Zheng, NCGC/NIH
The Ras/extracellular-signal-regulated kinase (ERK) mitogen activated protein (MAP) kinase signaling pathway (ERK1/2 cascade) plays is a key role in transmitting signals from the cell surface to the nucleus (Nishida and Gotoh 1993; Chang and Karin, 2001). The cascade is initiated by the small G-protein Ras, which recruits Raf […], where activation occurs. Alternatively, this pathway can be activated by elevating intracellular cAMP.
Activation of the ERK pathway is essential in increased cell division and cell survival. Sustained and constitutive activation of the ERK pathway, however, has been linked to uncontrolled cell proliferation, increased cell survival, and tumor progression. Thus, the ERK has been as an attractive target for cancer chemotherapy in the past few years (Sebolt-Leopold and Herrera, 2004). […]
The HTRF kinase assay (components supplied as kit by Cisbio) was chosen for the EGFR and EGFR mutant enzyme assays that applied the time resolved fluorescence resonance energy transfer (TR-FRET) principle. […]

Sequence of Epidermal growth factor receptor (Homo sapiens) (P00533 whole entry T790M, looked up): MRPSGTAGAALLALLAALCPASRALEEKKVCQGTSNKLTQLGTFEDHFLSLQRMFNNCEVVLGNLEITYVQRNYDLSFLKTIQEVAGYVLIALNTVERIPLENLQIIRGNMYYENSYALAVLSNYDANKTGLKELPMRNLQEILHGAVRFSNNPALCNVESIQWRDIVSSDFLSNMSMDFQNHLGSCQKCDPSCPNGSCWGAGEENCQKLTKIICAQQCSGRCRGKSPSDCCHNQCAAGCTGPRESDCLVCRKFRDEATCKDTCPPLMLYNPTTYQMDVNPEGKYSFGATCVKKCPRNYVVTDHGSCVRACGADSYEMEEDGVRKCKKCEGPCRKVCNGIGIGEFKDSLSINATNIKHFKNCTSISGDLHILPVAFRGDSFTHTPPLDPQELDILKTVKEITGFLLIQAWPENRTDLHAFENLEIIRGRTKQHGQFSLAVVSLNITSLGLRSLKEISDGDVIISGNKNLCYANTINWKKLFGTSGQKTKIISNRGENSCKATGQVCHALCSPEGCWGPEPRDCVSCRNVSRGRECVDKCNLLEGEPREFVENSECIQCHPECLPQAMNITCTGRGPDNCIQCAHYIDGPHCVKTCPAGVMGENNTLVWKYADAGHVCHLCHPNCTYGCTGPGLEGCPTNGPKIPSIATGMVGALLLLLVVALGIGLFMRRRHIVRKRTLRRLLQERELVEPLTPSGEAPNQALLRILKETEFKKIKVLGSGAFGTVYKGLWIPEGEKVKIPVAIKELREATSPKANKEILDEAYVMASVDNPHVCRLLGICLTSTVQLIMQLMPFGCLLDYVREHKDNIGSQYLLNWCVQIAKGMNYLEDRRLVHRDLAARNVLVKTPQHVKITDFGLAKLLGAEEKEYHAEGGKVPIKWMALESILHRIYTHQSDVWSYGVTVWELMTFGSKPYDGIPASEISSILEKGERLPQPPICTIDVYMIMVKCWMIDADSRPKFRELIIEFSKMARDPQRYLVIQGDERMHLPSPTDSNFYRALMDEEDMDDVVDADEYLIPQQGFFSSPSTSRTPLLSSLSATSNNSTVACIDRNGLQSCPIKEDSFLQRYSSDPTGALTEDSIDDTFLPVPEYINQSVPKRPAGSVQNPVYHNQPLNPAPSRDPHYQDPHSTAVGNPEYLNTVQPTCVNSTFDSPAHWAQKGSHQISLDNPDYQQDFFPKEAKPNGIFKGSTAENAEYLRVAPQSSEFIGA

Consider `CCn1nc(-c2ccccc2)nc2c(=O)n(C)c(=O)nc1-2`, for which the outcome was inactive.

For `Cc1nc2c(=O)n(C)c(=O)nc-2n(C)n1`, the call was inactive.
